Measured values as given in the supplement of paper PMC12669032.
Unmarked numbers belong to inactive results.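 How the source made its calls: active = AUC reduced over 20% with Padj below 0.05 in at least 2 of 3 replicates; inactive = otherwise.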

Assays:
Roseburia intestinalis = experiment: growth AUC relative to DMSO control (median of replicates) (fraction); higher = more growth (less inhibition), active = hit call of the paper; settings: 20 µM; 24 h
Outline: (§1)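 Each value is the median of three biological replicates, grown on separate days, of a gut bacterial monoculture incubated anaerobically at 37 °C in mGAM with 20 µM compound (1% DMSO). Cultures started at OD600 0.05 and were read at OD600 hourly for 24 h, with the minimum OD set to 0. Area under the growth curve was normalised to the plate median of solvent-only wells, or to row and column medians on the industrial chemical plate.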

Streptococcus salivarius = experiment: as above; settings: 20 µM; 24 h
Outline: as §1

SMILES	growth AUC (Roseburia intestinalis)	growth AUC (Streptococcus salivarius)
CCNc1nc(NC(C)C)nc(OC)n1	0.953	0.945
COC(=O)c1cc(Oc2ccc(Cl)cc2Cl)ccc1[N+](=O)[O-]	0.891	1.02
CC(=O)O.CC(=O)O.CC(=O)O.NC(N)=NCCCCCCCCNCCCCCCCCN=C(N)N	0.029 (active)	0.454 (active)
CP(=O)(O)CCC(N)C(=O)[O-].[NH4+] (stereo not drawn)	1.06	1.01
[CH3][Hg][Cl]	1.05	0.848
COc1ccc(-c2ccccc2)cc1NNC(=O)OC(C)C	1.03	1.02
COP(=S)(OC)Oc1nc(Cl)c(Cl)cc1Cl	1	1.02
C=CC1(C)OC(=O)N(c2cc(Cl)cc(Cl)c2)C1=O (stereo not drawn)	0.973	1.02
CC(C)(C)C(=O)C(Oc1ccc(Cl)cc1)n1cncn1 (stereo not drawn)	1.03	1.01
CCN(CC)C(=S)[S-].O.O.O.[Na+]	0.894	1.03
CCOC(=O)C(C)OC(=O)c1cc(Oc2ccc(C(F)(F)F)cc2Cl)ccc1[N+](=O)[O-] (stereo not drawn)	0.78 (active)	0.903
CNC(=O)/C(=N/OC)c1ccccc1Oc1ccccc1	1.04	0.989
CON(C)C(=O)Nc1ccc(Cl)c(Cl)c1	0.925	0.945
Cc1ccc(N=CN(C)C=Nc2ccc(C)cc2C)c(C)c1	0.983	0.967
O=S1OCC2C(CO1)C1(Cl)C(Cl)=C(Cl)C2(Cl)C1(Cl)Cl (stereo not drawn)	0.988	0.977
CCCCc1c(C)nc(NCC)nc1OS(=O)(=O)N(C)C	1.03	1.02
NCCO.O=C(O)c1nc(Cl)ccc1Cl	1.03	1.05

SMILES	growth AUC (Roseburia intestinalis)	growth AUC (Streptococcus salivarius)
O=C(Nc1ccccc1)N(Cc1ccc(Cl)cc1)C1CCCC1	0.991	0.994
CCc1nn(C)c(C(=O)NCc2ccc(C(C)(C)C)cc2)c1Cl	0.96	0.906
CC(C)(C)C(O)/C(=C/c1ccc(Cl)cc1Cl)n1cncn1 (mixture of isomers)	0.929	0.945
CCOP(=S)(OCC)SCn1c(=O)oc2cc(Cl)ccc21	0.932	0.98
CN(C)C1CSSSC1.O=C(O)C(=O)O	1.2	0.994
c1ccc2c(c1)ccc1c3ccccc3sc21	0.964	1.05
C[C@@H]1C[C@@H]([C@H](O)CC2CC(=O)NC(=O)C2)C(=O)[C@@H](C)C1	0.987	1.03
CN(C)NC(=O)CCC(=O)O	0.953	0.951
O=c1[nH]c(Cl)c(Cl)cc1Cl	0.993	0.998
C=C/C=C/CC1=C(C)C(OC(=O)[C@@H]2C(/C=C(\C)C(=O)OC)C2(C)C)CC1=O.C=C/C=C/CC1=C(C)[C@@H](OC(=O)[C@@H]2C(C=C(C)C)C2(C)C)CC1=O (stereo partly drawn)	1.02	0.947
CCCN(CC)CC1COC2(CCC(C(C)(C)C)CC2)O1 (stereo not drawn)	1.03	0.96
CCOc1ccc(C(C)(C)COCc2cccc(Oc3ccccc3)c2)cc1	0.975	0.983
CC(Cl)(Cl)C(=O)O	1.01	1.01
ClC1=C(Cl)C2(Cl)C3C(Cl)C=CC3C1(Cl)C2(Cl)Cl (stereo not drawn)	0.918	0.928
Cc1cc(C)c(C2=C(OC(=O)CC(C)(C)C)C3(CCCC3)OC2=O)c(C)c1	0.989	0.991
OC[C@@H](O)[C@H]1O[C@@H]2O[C@H](C(Cl)(Cl)Cl)O[C@@H]2[C@H]1O (mixture of isomers)	0.967	1.01
Cc1cc(Cl)ccc1O	1.01	1.04
